Where “and” joins values, the source holds several entries; their conditions need not be identical. Equal entries are not always repeated. Records with an inconclusive call do not appear. Where a call stands in place of a potency, no number is given. Calls of active or inactive are those of the source. Calls follow the shape of the full dose curve.
Potency is read from the fitted curve at half-maximal effect.

The first test can be described thus: Cytotoxicity counterscreen for inhibitors of SARS-CoV-2 cell entry (AID 1645845). Also: nearly all actives have a fitted effect of over 50% in size. The settings on record: cell viability (SARS-CoV-2 entry assay cells); series mostly up to 57.1 µM. The method, boiled down: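 48 h compound treatment (after 1 h preincubation), HEK293-ACE2 cells, 37 C/5% CO2; ATP luminescence endpoint; normalized to cell wells and media blanks.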
In general terms: A counterscreen serves to expose hits that act by an unwanted route or on another target.
For the molecule `CC1(O)CC(c2nc(-c3ccc4ccc(-c5ccccc5)nc4c3)c3c(N)nccn23)C1` (stereo unspecified), the Potency result was “inactive”.

In the case of `COc1cc(Nc2ncc3c(n2)-c2ccc(Cl)cc2C(c2c(F)cccc2OC)=NC3)ccc1C(=O)O`, the Potency result was “inactive”.

With `NC(CO)C(=O)NNCc1ccc(O)c(O)c1O` (stereo unspecified), the Potency entry is “inactive”.

Regarding `N#Cc1ccc(NC(=O)Nc2ccccc2Br)c2n[nH]nc12`, the Potency entry is “inactive”.

Regarding `CS(=O)(=O)c1ccc(C(=O)Nc2ccc(Cl)c(-c3ccccn3)c2)c(Cl)c1`, the Potency entry is “inactive”.

On to `Cn1c2cc(S(C)=O)sc2c2cnn(Cc3cccc(N)c3)c(=O)c21` (stereo unspecified), for which the Potency entry is “inactive”.

For `COc1nc(C)cnc1NS(=O)(=O)c1cccnc1-c1ccc(-c2nnco2)cc1`, the Potency result was “inactive”.

In the case of `CC(C)CCCC(C)CCCC(C)CCCCC(C)CCCC(C)CCCC(C)C` (stereo unspecified), the Potency entry is “inactive”.

As for `CCc1cc(Nc2nccc(-c3c(-c4ccc(OC)c(C(=O)Nc5c(F)cccc5F)c4)nc4ccccn34)n2)c(OC)cc1N1CCC(N2CCN(S(C)(=O)=O)CC2)CC1`, the Potency entry is “inactive”.

On to `[O-][n+]1cccc(/C(Cl)=N/OC[C@@H](O)CN2CCCCC2)c1`, for which the Potency entry was “inactive”.

Take `CCCCCN(CCC12CC3CC(CC(C3)C1)C2)C(=O)NCCCc1ccncc1`: the Potency entry is “inactive”.

Consider `O=C(Nc1ccc(OC(F)(F)F)cc1)c1sccc1NCc1ccnc2ccccc12`, for which the Potency result is “inactive”.

For the molecule `COC(=O)[C@@H](N)CCCN=C(N)N[N+](=O)[O-]`, the Potency entry was “inactive”.

`N#C/C(=C1\SCC(c2ccccc2Cl)S1)n1ccnc1` (stereo unspecified): the Potency result is “inactive”.

As to `Fc1ccc(Cl)cc1-c1nc(Nc2ccncc2)c2nccnc2n1`, the Potency entry is “inactive”.

On to `CCN1CCN(c2cc3c(cc2F)c(=O)c(C(=O)O)cn3C2CC2)CC1`, for which the Potency entry was “inactive”.

Consider `C[C@H](NC(=O)Cc1cc(F)cc(F)c1)C(=O)N[C@@H]1C(=O)N(C)c2ccccc2-c2ccccc21`, for which the Potency entry was “inactive”.

Turning to `CN1C(=O)C(Cc2c[nH]c3ccccc23)NC1=S` (stereo unspecified), the Potency result is “inactive”.

Consider `CCCOC(=O)c1ccc(O)cc1`, for which the Potency result is “inactive”.

Consider `COc1cc2nc(-c3ccc(N4CCN(C)CC4)cc3)nc(NCCN3CCOCC3)c2cc1OC`, for which the Potency result is “inactive”.

With `CC(=O)N[C@@H](CCC(N)=O)C(=O)O`, the Potency result is “inactive”.

In the case of `C=C1C(=CC=C2CCC[C@]3(C)[C@@H]([C@H](C)C=C[C@H](C)C(C)C)CC[C@@H]23)C[C@@H](O)C[C@@H]1O`, the Potency result was “inactive”.

Turning to `COc1ccc(CC2SC(=O)NC2=O)cc1C(=O)NCc1ccc(C(F)(F)F)cc1` (stereo unspecified), the Potency result is “inactive”.

For the molecule `Fc1cc(-c2cccc3ncc(-c4cnn(C5CCNCC5)c4)nc23)cc(F)c1CN1CCOCC1`, the Potency was 31.6 µM (active).

As for `CN1[C@@H]2CC[C@H]1CC(OC(=O)C(O)c1ccccc1)C2` (stereo partly specified), the Potency entry was “inactive”.

As for `CCCn1c(=O)c2[nH]c(C34CC5CC3C[C@@H](C5)C4)nc2n(CCC)c1=O`, the Potency result was “inactive”.

In the case of `C=CCNC(N)=S`, the Potency entry is “inactive”.

As for `O=C1NS(=O)(=O)c2ccccc21`, the Potency entry was “inactive”.

On to `CC(C)(C(=O)NCC(F)(F)C(F)(F)F)C(=O)N[C@@H]1C(=O)Nc2ccccc2-c2ccccc21`, for which the Potency result was “inactive”.

As to `CC(=O)Oc1ccccc1C(=O)O`, the Potency entry was “inactive”.

In the case of `COc1cc2c(Oc3ccc(NC(=O)C4(C(=O)Nc5ccc(F)cc5)CC4)cc3F)ccnc2cc1OCCCN1CCOCC1`, the Potency is 31.6 µM (active).

`COc1ccc2c3n(c(=NC(=O)c4cccnc4)nc2c1OC)CCN3`: the activity change, negative = cytotoxicity is 3.4% [at 5.25 µM] (inactive).

For the molecule `Cc1n[nH]c(C)c1Cc1sc2c(c1C(=O)N1C[C@H](O)CO1)c(=O)n(C)c(=O)n2CC(C)C`, the Potency entry is “inactive”.

As for `Cc1ccccc1N=Nc1ccc(N=Nc2c(O)ccc3ccccc23)c(C)c1`, the Potency entry is “inactive”.

As for `CC(C)(C)C(=O)Oc1ccc2c(c1)nc(NC(=O)c1cccc([N+](=O)[O-])c1)n2CCCO`, the Potency entry is “inactive”.

With `Nc1nc2c(ncn2CCC(CO)CO)c(=O)[nH]1`, the Potency result was “inactive”.

As for `CCOC(=O)C(C)Oc1cccc2c(=O)n(CC(=O)Nc3ccc4c(c3)OCCO4)ccc12` (stereo unspecified), the Potency entry is “inactive”.

`CCCCCCCCCCCCCC(=O)OC(C)C`: the Potency result is “inactive”.

A short description of the next test: Primary qHTS to identify inhibitors of SARS-CoV-2 cell entry (AID 1645846). Also: nearly all actives have a fitted effect of over 45% in size. The settings on record: SARS-CoV-2 pseudovirus cell entry assay, luminescence; activity change, negative = inhibition: at 57.1 µM (top of the series) unless noted; series mostly up to 57.1 µM. The method, boiled down: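 Using luciferase-reporting pseudoviruses carrying Wuhan-Hu-1 spike, the screen tracks entry into stably ACE2-expressing cells over 48 hr. Activity is expressed relative to spike particles versus particles lacking any fusion protein.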
Take `CC1(O)CC(c2nc(-c3ccc4ccc(-c5ccccc5)nc4c3)c3c(N)nccn23)C1` (stereo unspecified): the activity change, negative = inhibition is -23.9%.

With `COc1cc(Nc2ncc3c(n2)-c2ccc(Cl)cc2C(c2c(F)cccc2OC)=NC3)ccc1C(=O)O`, the activity change, negative = inhibition was -83%.

On to `NC(CO)C(=O)NNCc1ccc(O)c(O)c1O` (stereo unspecified), for which the Potency result is “inactive”.

For the molecule `N#Cc1ccc(NC(=O)Nc2ccccc2Br)c2n[nH]nc12`, the Potency entry was “inactive”.

As to `CS(=O)(=O)c1ccc(C(=O)Nc2ccc(Cl)c(-c3ccccn3)c2)c(Cl)c1`, the activity change, negative = inhibition is -12.8% and -5.84%.

For the molecule `Cn1c2cc(S(C)=O)sc2c2cnn(Cc3cccc(N)c3)c(=O)c21` (stereo unspecified), the activity change, negative = inhibition was -23.3%.

As for `COc1nc(C)cnc1NS(=O)(=O)c1cccnc1-c1ccc(-c2nnco2)cc1`, the Potency result is “inactive”.

Regarding `CC(C)CCCC(C)CCCC(C)CCCCC(C)CCCC(C)CCCC(C)C` (stereo unspecified), the activity change, negative = inhibition is -16.5%.

As for `CCc1cc(Nc2nccc(-c3c(-c4ccc(OC)c(C(=O)Nc5c(F)cccc5F)c4)nc4ccccn34)n2)c(OC)cc1N1CCC(N2CCN(S(C)(=O)=O)CC2)CC1`, the Potency entry was “inactive”.

With `[O-][n+]1cccc(/C(Cl)=N/OC[C@@H](O)CN2CCCCC2)c1`, the Potency entry is “inactive”.

For `CCCCCN(CCC12CC3CC(CC(C3)C1)C2)C(=O)NCCCc1ccncc1`, the activity change, negative = inhibition was -12.6%.

`O=C(Nc1ccc(OC(F)(F)F)cc1)c1sccc1NCc1ccnc2ccccc12`: the activity change, negative = inhibition was -18%.

Turning to `COC(=O)[C@@H](N)CCCN=C(N)N[N+](=O)[O-]`, the activity change, negative = inhibition was -1.1%.

With `N#C/C(=C1\SCC(c2ccccc2Cl)S1)n1ccnc1` (stereo unspecified), the Potency entry was “inactive”.

Consider `Fc1ccc(Cl)cc1-c1nc(Nc2ccncc2)c2nccnc2n1`, for which the activity change, negative = inhibition is -13.6%.

`CCN1CCN(c2cc3c(cc2F)c(=O)c(C(=O)O)cn3C2CC2)CC1`: the Potency entry is “inactive”.

As for `C[C@H](NC(=O)Cc1cc(F)cc(F)c1)C(=O)N[C@@H]1C(=O)N(C)c2ccccc2-c2ccccc21`, the activity change, negative = inhibition was determined as 3.07%.

On to `CN1C(=O)C(Cc2c[nH]c3ccccc23)NC1=S` (stereo unspecified), for which the Potency entry was “inactive”.

Take `CCCOC(=O)c1ccc(O)cc1`: the Potency result is “inactive”.

Take `COc1cc2nc(-c3ccc(N4CCN(C)CC4)cc3)nc(NCCN3CCOCC3)c2cc1OC`: the activity change, negative = inhibition is -14.2%.

`CC(=O)N[C@@H](CCC(N)=O)C(=O)O`: the activity change, negative = inhibition was -25.1%.

As to `C=C1C(=CC=C2CCC[C@]3(C)[C@@H]([C@H](C)C=C[C@H](C)C(C)C)CC[C@@H]23)C[C@@H](O)C[C@@H]1O`, the Potency result was “inactive”.

For `COc1ccc(CC2SC(=O)NC2=O)cc1C(=O)NCc1ccc(C(F)(F)F)cc1` (stereo unspecified), the activity change, negative = inhibition is -1.76%.

For `Fc1cc(-c2cccc3ncc(-c4cnn(C5CCNCC5)c4)nc23)cc(F)c1CN1CCOCC1`, the Potency is 12.6 µM (active).

For `CN1[C@@H]2CC[C@H]1CC(OC(=O)C(O)c1ccccc1)C2` (stereo partly specified), the activity change, negative = inhibition was -6.45%.

As for `CCCn1c(=O)c2[nH]c(C34CC5CC3C[C@@H](C5)C4)nc2n(CCC)c1=O`, the activity change, negative = inhibition was -12.4%.

Consider `C=CCNC(N)=S`, for which the Potency entry was “inactive”.

In the case of `O=C1NS(=O)(=O)c2ccccc21`, the activity change, negative = inhibition is -23.6%.

As for `CC(C)(C(=O)NCC(F)(F)C(F)(F)F)C(=O)N[C@@H]1C(=O)Nc2ccccc2-c2ccccc21`, the activity change, negative = inhibition is -16.5%.

Regarding `CC(=O)Oc1ccccc1C(=O)O`, the Potency result was “inactive”.

In the case of `COc1cc2c(Oc3ccc(NC(=O)C4(C(=O)Nc5ccc(F)cc5)CC4)cc3F)ccnc2cc1OCCCN1CCOCC1`, the Potency is 8.91 µM (active).

Take `COc1ccc2c3n(c(=NC(=O)c4cccnc4)nc2c1OC)CCN3`: the activity change, negative = inhibition is -3.67% [at 5.25 µM].

For `Cc1n[nH]c(C)c1Cc1sc2c(c1C(=O)N1C[C@H](O)CO1)c(=O)n(C)c(=O)n2CC(C)C`, the activity change, negative = inhibition is -55.4%.

On to `Cc1ccccc1N=Nc1ccc(N=Nc2c(O)ccc3ccccc23)c(C)c1`, for which the activity change, negative = inhibition was -23%.

In the case of `CC(C)(C)C(=O)Oc1ccc2c(c1)nc(NC(=O)c1cccc([N+](=O)[O-])c1)n2CCCO`, the activity change, negative = inhibition is -6.43%.

On to `Nc1nc2c(ncn2CCC(CO)CO)c(=O)[nH]1`, for which the activity change, negative = inhibition was -17.9%.

Consider `CCOC(=O)C(C)Oc1cccc2c(=O)n(CC(=O)Nc3ccc4c(c3)OCCO4)ccc12` (stereo unspecified), for which the activity change, negative = inhibition was -0.424%.

As for `CCCCCCCCCCCCCC(=O)OC(C)C`, the Potency entry is “inactive”.

(Values after PubChem BioAssay (NCATS).)
